Laboratory results from PubChem BioAssay AID588405 (Sanford-Burnham Center for Chemical Genomics, 2011).
The campaign covered roughly 360,000 compounds. About 6,200 (1.7%) were called active. The list comes from a sample in which actives are over-represented; it also holds similar structures and randomly drawn compounds. Unmarked numbers belong to inactive results.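 The calls were made as follows: active = inhibition of at least 50% at 20 µM; inactive = the rest.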

assay: inhibition of PEG-3 promoter activity – cell-based, HeLa, luciferase luminescence, primary screen (AID 588405); conditions: HeLa PEG-Prom luciferase reporter, overnight, at 20 µM, stronger effect = higher value

Row | SMILES | inhibition
1 | CC1(Cc2ccccc2C#N)C(=O)Nc2ccc(-c3ccc4[nH]ccc4c3)cc21 (configuration not stated) | 14.4%
2 | NC(=O)C1CCN(C(=O)c2cc(S(=O)(=O)N3CCN(c4ccccc4)CC3)ccc2Cl)CC1 | 56.8% (active)
3 | N#Cc1cccc(CN2CCC(=O)N([C@H](CO)c3ccccc3)CC2)c1 | -12.2%
4 | CCCc1nc2c([nH]1)C(c1cccnc1)C(C#N)=C(N)O2 (configuration not stated) | -0.33%
5 | CCCCSc1[nH]c(=O)c(C(=O)OCC)cc1C#N | 3.02%
6 | CCOC(=O)c1sc(C)c2c1NC(C)(c1cccc3ccccc13)NC2=O (configuration not stated) | 34.8%
7 | Cc1ccc2nc(-c3ccc(Br)cc3)cn2c1 | 55.6% (active)
8 | Cc1cc(Br)cn2c(Cc3cccc(F)c3)c(-c3cccc(Br)c3)nc12 | 33.6%
9 | CC(=O)Nc1ccc(S(=O)(=O)N(C)c2nc3ccccc3nc2Cl)cc1 | 2.27%
10 | CCOc1ccc(C(CCc2ccccc2)NC(=O)c2ccc(OC)c(OC)c2)cc1OCC (configuration not stated) | 11.6%
11 | COc1ccccc1/C=C/C=N/NC(=O)CN1CCN(Cc2ccccc2)CC1 | 3.31%
12 | CCc1ccc(-c2cc3c(=O)n(CC(=O)NCCCN4CCN(Cc5ccccc5)CC4)nc(C)n3n2)cc1 | 105% (active)
13 | CC(CN1CCCCC1)OC(=O)c1ccccc1Cl (configuration not stated) | -5.2%
14 | C=CCC1(C#N)C(=S)NC(C)=C(C(=O)OCC)C1c1ccccc1 (configuration not stated) | 3.78%
15 | Cc1ccc(-c2ccc(=O)n(Cc3ccc(F)cc3Cl)n2)cc1 | 2.87%
16 | O=C1N=C2SCCN2/C1=C\c1c(Cl)cccc1Cl | 2.52%
17 | CCN(CC)C(=O)C1=C(C)N(Cc2ccc(F)cc2)C(=O)C(CC(=O)NC2CCCC2)C1 (configuration not stated) | 11%
18 | Brc1ccc2nc(-c3ccccc3)c(Cc3ccccc3)n2c1 | -51%
19 | CC1(C(=O)NS(=O)(=O)c2ccc(C#N)cc2)CCN1C(=O)c1ccc(C2CCCCC2)cc1 (configuration not stated) | -8.94%
20 | O=C(NCc1ccc(F)cc1)c1cc(C2CCCCN2C(=O)C2CCCCC2)on1 (configuration not stated) | 2.91%
21 | O=C(COC(=O)CNC(=O)c1ccco1)Nc1ccc(F)cc1 | 8.45%
22 | Cc1nc(Nc2ccccc2F)c2nnn(Cc3ccccc3Cl)c2n1 | 8.32%

Row | SMILES | inhibition
23 | CCN(CC)S(=O)(=O)c1ccc(NC(=O)c2cccnc2Cl)c(NC(=O)c2cccnc2Cl)c1 | 104% (active)
24 | Cc1cccc(CN2CCN(C3CN(Cc4ccccc4)S(=O)(=O)C3)CC2)c1 (configuration not stated) | 24.2%
25 | O=C1Nc2cc(C(=O)N3CCC(N4CCCCC4)CC3)ccc2S/C1=C\c1ccccc1 | 90.7% (active)
26 | NC(=O)COC(=O)c1cc(S(=O)(=O)N2CCN(c3ccccc3)CC2)ccc1Cl | -0.58%
27 | COc1ccc(-c2ccc(C(=O)NCCN3CCOCC3)c3occc23)c(C)c1 | -2.5%
28 | CCOC(=O)C1CCCN(C(=O)c2ccc(N(C)C)cc2)CC1 (configuration not stated) | -7.67%
29 | CC1(Oc2cccc(F)c2)CCN(Cc2ccccc2OC(F)F)C1 (configuration not stated) | 2.93%
30 | CNC(=O)c1cccc2nc3ccccc3nc12 | 6.22%
31 | COc1ccc(-c2cc(C(=O)N(C)Cc3ccc(OC)c(OC)c3OC)c3ccccc3n2)cc1OC | 50.1% (active)
32 | COC(=O)c1ccccc1N=NNc1ccc([N+](=O)[O-])cc1 | -132%
33 | COc1ccc(C2CC(c3cccc(OC)c3)=NN2c2ccc(S(N)(=O)=O)cc2)cc1 (configuration not stated) | -21.8%
34 | COc1cccc(C(O)c2ncc(-c3ccc4ccccc4c3)[nH]2)c1 (configuration not stated) | -68.4%
35 | CCc1nc2c(OCc3ccc(Cl)cc3Cl)cccn2c1N(C)C(=O)C(C)C | 14.2%
36 | O=C(O)Cc1ccc(NCc2ccccc2Cl)cc1 | -84.7%
37 | O=C(COC(=O)c1ccncc1)c1ccccc1 | 3.29%
38 | CCOC(=O)C1CN(S(=O)(=O)c2ccc(OC)cc2)c2cc(Cl)ccc2O1 (configuration not stated) | 8.58%
39 | CCc1ccc2c(c1)NC(=O)C2(C)Cc1ccc(OC(F)(F)F)cc1 (configuration not stated) | 32.7%
40 | O=C(Nc1ccc(OCCO)cc1)c1csc([C@H]2C[C@H](O)[C@@H](CO)O2)n1 | 14.9%
41 | COc1ccc(CN(C)C(=O)Cc2c[nH]c3ccccc23)c(OC)c1OC | 13.2%
42 | Cc1ccc(NC(=O)N2CCC(C(=O)NCc3ccc(F)cc3)CC2)cc1 | 6.32%
43 | CCc1ccc(CNC(=O)C2CCN(c3nnc(C)c4c(C)n(-c5ccc(C)cc5)nc34)CC2)cc1 | 99.3% (active)
44 | NC1=CC(=O)C(=O)c2cccnc21 | 69.9% (active)

Row | SMILES | inhibition
45 | CCc1nc2c(OCCOc3ccc(F)cc3)cccn2c1N(C)C(=O)c1ccccc1F | 14.6%
46 | N#Cc1ccc(-c2ccc3nccn3c2)cc1 | -24.7%
47 | COc1ccc2sc(-c3ccccc3OC)c(-c3ccc(OCCN4CCCC4)cc3)c2c1 | 34.9%
48 | CCOC(=O)C1(C)CCCN(C(=O)c2ccc(F)c(Cl)c2)C1 (configuration not stated) | 8.51%
49 | Cc1cccc(NC(=O)c2ccc(S(=O)(=O)N(C)CC3CCCO3)cc2)c1C (configuration not stated) | 4.42%
50 | NC(=O)C1CCN(C(=O)c2ccc(-c3ccccc3)cc2)CC1 | 5.02%
51 | C=CC[C@@H](CC(=O)N[C@H](CO)Cc1ccccc1)C(=O)N[C@H](C)COC(=O)[C@@H](CC=C)Cc1ccc(F)cc1 | 12.6%
52 | CC(=O)c1cccc(-c2cnc3c(NC=O)cc(-c4cccc(C(=O)N(C)C)c4)cn23)c1 | 33.8%
53 | NC(c1csc(NC(=O)Nc2ccccc2Oc2ccccc2)n1)c1ccccc1Cl (configuration not stated) | 58.1% (active)
54 | CCCC(=O)N1CCC1(C)C(=O)Nc1ccc(-n2cncn2)cc1 (configuration not stated) | 5.62%
55 | O=C(CCl)N(Cc1cccc([N+](=O)[O-])c1)c1cccc(Cl)c1 | 109% (active)
56 | Clc1ccc(-c2cc(C3CCNCC3)[nH]n2)c(Cl)c1 | 58.7% (active)
57 | COC(=O)[C@H](CCSC)NC(=O)Nc1ccc(OC)cc1 | 10.2%
58 | CCOC(=O)c1sc(NC(=O)CCN2CCOCC2)c(C(=O)OCC)c1C | 4.41%
59 | C=CCn1c(C)cc(C2=NNC(=NCC)SC2)c1C | 106% (active)
60 | COc1ccc(NC(=O)C2(C)Cc3c(-c4cccc(NC(C)=O)c4)ccnc3O2)cc1 (configuration not stated) | -10.2%
61 | O=C(NCc1ccncc1)c1ccc(NS(=O)(=O)c2cccc([N+](=O)[O-])c2)cc1 | -13.3%
62 | CCc1nc2ccc(C(=O)N3CCN(S(=O)(=O)CC)CC3)cn2c1N(C=O)CCC(C)C | -6.03%
63 | COc1ccc(Cl)cc1N(CC(=O)N/N=C/c1ccc(OCC(N)=O)cc1)S(C)(=O)=O | -7.79%
64 | COc1cc([N+](=O)[O-])ccc1NC(=O)COC(=O)CCOc1ccc(C)cc1 | 51.2% (active)
65 | Cc1noc(C)c1COc1ccc(C(=O)NCCOc2ccccc2)cc1 | -115%
66 | CN(C)CCN1CCN(c2cc(-c3cccc(Cl)c3)nc3ccnn23)CC1 | 7.56%

Row | SMILES | inhibition
67 | CSCCC(c1nnnn1Cc1ccccc1)N1CCN(C/C=C/c2ccccc2)CC1 (configuration not stated) | 11.4%
68 | COc1ccc(NC(=O)C2Cc3c(-c4cccc(NC(C)=O)c4)ccnc3O2)cc1OC (configuration not stated) | 24%
69 | COc1ccc(-c2nn(-c3ccccc3)cc2/C=C2/SC(=S)N(CCCC(=O)O)C2=O)c(C)c1 | 60.7% (active)
70 | Cc1cccc(CNC(=O)c2sc(=O)n(Cc3ccccc3C)c2C)c1 | 3.15%
71 | COc1ccc(-c2cc(NC=O)c3ncc(-c4cc(OC)c(OC)c(OC)c4)n3c2)c(OC)c1 | 1.14%
72 | Cc1cc(C)nc(S/C=C/C(=O)c2ccccc2)n1 | 109% (active)
73 | CS(=O)(=O)/C(C#N)=C/c1cccn1S(=O)(=O)c1ccc([N+](=O)[O-])cc1 | -17.4%
74 | COc1cc2[nH]c(=S)n(Cc3ccc(F)cc3)c(=O)c2cc1OC | 13.7%
75 | Cc1c(C)n(Cc2ccc(Cl)cc2)c2ccc(C(=O)NCCCN3CCOCC3)cc12 | 47.1%
76 | O=C(NNC(=O)c1ccccc1O)c1ccccc1O | 23.7%
77 | O=C1/C(=C\c2ccccc2Cl)SC(=S)N1CCC(=O)N1CCCc2ccccc21 | 105% (active)
78 | COCc1cc(=O)n2[nH]c(C)c(-c3ccccc3)c2n1 | 2.19%
79 | COc1ccc(Cl)cc1C=CC=NNC(=O)c1ccncc1 | 97% (active)
80 | CCOc1nc(NCCN2CCOCC2)nc(Nc2ccc(C)cc2)n1 | 5.29%
81 | CN1OC[C@@H]2CN(C(=O)C(C)(C)C)[C@H](c3ccc(-n4ccnc4)cc3)C[C@@H]21 | -4.85%
82 | CCCCc1ccc(S(=O)(=O)NC(=O)C2(C)CCN2C(=O)c2ccccc2)cc1 (configuration not stated) | 0.57%
83 | COc1cccc2sc(N(CCCN(C)C)C(=O)C(c3ccccc3)c3ccccc3)nc12 | 99.4% (active)
84 | CN[C@H]1C[C@H]2c3cc(Oc4ccccc4C)ccc3CCN2C(=O)[C@H]1[C@H](C)O | -28.3%
85 | COc1cccc(/C=N/Nc2cc(C)nc(-c3ccccc3O)n2)c1O | 79.9% (active)
86 | COc1cccc(NC(=O)C2(C)CCN2C(=O)CCC2CCCC2)c1 (configuration not stated) | 9.97%
87 | COc1ccc(Cl)cc1C=CC=Nc1ccc(S(N)(=O)=O)cc1 | 7.02%
